Screens (PubChem BioAssay)
HSP90 inh: blocks HSP90-mediated luciferase refolding in reticulocyte lysate. Rabbit reticulocyte lysate, luciferase refolding luminescence, 3 h. inhibition, % at 5.6 µM. actives 0.91% (n = 290,000). AID 1789;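 active = inhibition above the screen-wide mean plus 3 SD, computed separately per campaign, cut at about 16% in these data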;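 note: 0% = DMSO wells and 100% = 60 µM geldanamycin wells; inhibitors lower the luminescence because luciferase stays unfolded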
LGR2 antag: Drosophila LGR2 receptor signaling inhibition. HEK293 LGR2, CRE-luciferase, bursicon-stimulated, 4 h. inhibition, % at 9.99 µM. actives 0.35% (n = 380,000);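 active = drop in luminescence signal, shown as inhibition above about 50% in the replicate tests, limit read from the data, passing the limit was not always enough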;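 note: agonist challenge used bursicon conditioned medium at about half maximal strength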
CF NFkB block: blocks PAF-induced NF-kB reporter in cystic fibrosis cells; KKLEB NF-kB-GFP reporter, GFP fluorescence overnight; inhibition, % at 5 µM; actives 0.86% (n = 360,000); AID 588850;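 active = at least 50% inhibition at 5 µM, scaled per plate between neutral and stimulator controls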;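 note: PAF is a Pseudomonas aeruginosa culture filtrate used as stimulus; plate controls were PAF-stimulated DMSO wells for no effect and unstimulated DMSO wells for full effect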
Peg3 prom inh: reduces Peg3 promoter-driven luciferase expression in HeLa. HeLa PEG-Prom luciferase reporter, luminescence, overnight. inhibition, % at 20 µM. actives 1.7% (n = 360,000). AID 588405;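 active = inhibition of at least 50% at 20 µM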
KKLEB tox: reduces viability of KKLEB cystic fibrosis airway cells; KKLEB CF airway cells viability, ATPlite luminescence, overnight; hits give low values; cells stimulated with P. aeruginosa culture filtrate; activity change (cytotoxicity), % at 5 µM; actives 0.36% (n = 360,000); AID 602141;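 active = corrected activity change at or below -50% at 5 µM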
Mdm2-MdmX inh: disrupts the human Mdm2-MdmX interaction. O15151+Q00987. SaOS-2 split-luciferase Mdm2/MdmX complementation, luminescence. inhibition, % at 8 µM. actives 3% (n = 330,000);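 active = inhibition of at least 50% at 8 µM in the primary screen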
Target sequence (O15151 whole entry, looked up): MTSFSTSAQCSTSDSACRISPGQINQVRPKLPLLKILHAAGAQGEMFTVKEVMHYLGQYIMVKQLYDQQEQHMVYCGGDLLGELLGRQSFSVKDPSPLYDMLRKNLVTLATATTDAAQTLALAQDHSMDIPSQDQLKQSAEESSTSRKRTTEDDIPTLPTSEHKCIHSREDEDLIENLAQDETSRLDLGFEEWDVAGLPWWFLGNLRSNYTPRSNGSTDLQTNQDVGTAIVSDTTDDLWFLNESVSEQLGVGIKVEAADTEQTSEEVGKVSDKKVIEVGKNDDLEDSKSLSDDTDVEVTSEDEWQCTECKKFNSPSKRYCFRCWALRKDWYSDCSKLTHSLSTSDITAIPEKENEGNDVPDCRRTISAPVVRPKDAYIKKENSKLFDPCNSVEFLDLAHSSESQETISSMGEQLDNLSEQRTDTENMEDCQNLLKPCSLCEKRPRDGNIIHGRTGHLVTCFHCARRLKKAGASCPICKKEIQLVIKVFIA
Target sequence (Q00987 whole entry, looked up): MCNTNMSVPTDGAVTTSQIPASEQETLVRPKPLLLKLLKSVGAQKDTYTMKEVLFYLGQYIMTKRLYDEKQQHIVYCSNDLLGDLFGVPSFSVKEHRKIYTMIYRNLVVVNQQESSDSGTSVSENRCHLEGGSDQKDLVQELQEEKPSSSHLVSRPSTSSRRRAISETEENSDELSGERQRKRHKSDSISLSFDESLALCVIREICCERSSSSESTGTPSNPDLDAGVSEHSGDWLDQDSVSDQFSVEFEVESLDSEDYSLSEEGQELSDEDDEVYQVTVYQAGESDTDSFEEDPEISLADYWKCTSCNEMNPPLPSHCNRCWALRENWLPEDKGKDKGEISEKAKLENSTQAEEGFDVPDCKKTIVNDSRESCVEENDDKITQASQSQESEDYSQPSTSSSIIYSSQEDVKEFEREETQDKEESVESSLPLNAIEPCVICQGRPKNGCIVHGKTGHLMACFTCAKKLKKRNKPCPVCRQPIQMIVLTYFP
CF NFkB inh conf: CF NF-kB inhibition confirmation, single concentration; shares compounds with CF NFkB block; KKLEB CF airway cells, PAF-induced NF-kB-GFP fluorescence, overnight; inhibition, % at 5 µM; actives 64% (n = 1,300); AID 602472; in the data active = inhibition above about 40%;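 note: stimulus PAF is a Pseudomonas aeruginosa filtrate and not platelet activating factor; plate controls were DMSO wells with stimulus for no effect and unstimulated DMSO wells for full effect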
* = called active by the depositor; x = no result shown. In the library only some 3.6% were active in any assay of this set; here they are far more common.

SMILES	HSP90 inh	LGR2 antag	CF NFkB block	Peg3 prom inh	KKLEB tox	Mdm2-MdmX inh	CF NFkB inh conf
c1cncc(-c2ccc3ncnc(NCc4ccc5c(c4)OCO5)c3c2)c1	x	-38.2	54.6*	17.5	-12.9	41.9	64.6*
CC1(C)O[C@@H]2C[C@H]3[C@@H]4C[C@H](F)C5=CC(=O)C=C[C@]5(C)[C@H]4[C@@H](O)C[C@]3(C)[C@]2(C(=O)CO)O1	x	1.6	67.9*	3.7	16.6	5.2	19.4
CN(C)C(CNC(=O)C1CCN(S(=O)(=O)c2ccccc2)CC1)c1ccccc1 (stereo unspecified)	1.0	-4.7	71.2*	-3.9	29.8	3.6	0.0
C[C@H](CO)N1C[C@H](C)[C@@H](CN(C)Cc2ccncc2)OCCCC[C@H](C)Oc2ccc(NC(=O)Nc3ccccc3)cc2C1=O	x	9.6	x	x	x	x	x
COc1cccc(S(=O)(=O)N[C@@H]2CC[C@@H](CCn3cc(-c4ccccn4)nn3)O[C@@H]2CO)c1	x	2.9	x	x	x	x	x
COC(C/C=C/C(=O)[C@H](C)OCc1ccccc1)OC	x	x	58.4*	20.4	-16.4	-14.5	-34.6
O=C(CSc1nc(C2CC2)nc2ccccc12)Nc1ccccc1Cl	-1.2	-2.8	59.6*	8.7	-35.6	24.1	7.8
COc1ccc(-c2cc(=O)oc3cc(OC(=O)C4CCCCC4)ccc23)cc1	0.0	10.8	74.4*	-13.1	0.4	30.0	84.1*
CC(=O)Oc1c(Cl)cc(N(C(C)=O)S(=O)(=O)c2ccccc2)c2ccccc12	x	15.3	57.1*	4.2	-19.4	22.9	54.2*
COc1ccc(NC(=O)NNC(=O)c2ccc(-c3ccccc3)cc2)c(OC)c1	4.6	-4.5	-24.4	2.9	29.5	-21.6	x
O=C(Nc1nc2ccc(Cl)cc2s1)[C@@H]1CCCN1C(=O)c1cccs1	5.2	-24.9	52.7*	-107.5	-21.3	5.0	39.1
CCCCNc1cc(C(=O)O)cc(S(N)(=O)=O)c1Oc1ccccc1	1.9	6.0	61.5*	3.6	23.6	-1.5	1.3
Nc1nccc(SCc2ccc(Cl)cc2Cl)n1	x	2.8	56.7*	10.7	-15.4	x	55.5*
Oc1ccc2ccccc2c1N=Nc1ccccc1F	10.9	-30.5	-41.9	-90.0	-1.1	-8.7	x
COc1cccc(-c2ccc(C3[C@H]4CNC[C@@H]3N4C(=O)NC3CCCCC3)cc2)c1 (stereo partly specified)	x	-14.5	x	x	x	x	x
CC(=O)Oc1ccc(-c2ccc(C(=O)OCC(=O)N(C)CC(=O)Nc3ccccc3Cl)cc2)cc1	-0.7	-6.9	51.7*	5.5	-43.7	40.2	36.4
O=C1Nc2ccc(Br)cc2C1(O)c1ccccc1 (stereo unspecified)	10.0	-2.1	-22.1	15.6	7.7	9.1	x
C[C@H](CO)N1C[C@H](C)[C@H](CN(C)Cc2ccc(Cl)c(Cl)c2)OCCCC[C@H](C)Oc2ccc(NS(C)(=O)=O)cc2C1=O	x	-15.5	x	x	x	x	x
CC(=O)Nc1ccc2c(c1)C(=O)N(C)[C@H]1CC[C@H](CC(=O)NCc3ccccc3)O[C@@H]1CO2	x	3.0	x	x	x	x	x
CCCCN(CCCNC(=O)c1ccc2c(c1)NC(=O)CN2C)c1ccccc1	x	91.0*	64.6*	66.1*	-30.0	x	5.8
O=C(C[C@H]1C=C[C@H](NC(=O)c2cccnc2)[C@@H](CO)O1)NCCN1CCCCC1	x	5.7	x	x	x	x	x
C/C=C/c1ccc2c(c1)O[C@H](CNC)[C@@H](C)CN([C@H](C)CO)S2(=O)=O	x	-2.8	x	x	x	x	x
CO[C@@H]1CN(C)C(=O)c2ccc(NC(=O)C3CCOCC3)cc2OC[C@@H](C)N(Cc2cccnc2)C[C@@H]1C	x	-14.7	x	x	x	x	x
C[C@H](O)[C@@H]1CN2CCc3c([nH]c4ccc(-c5ccc6c(c5)OCO6)cc34)[C@@H]2C[C@@H]1N(C)C(=O)Nc1ccc(F)cc1	x	13.7	64.8*	70.5*	-39.5	x	52.4*
CC(=O)[C@@]1(O)CC[C@H]2[C@@H]3C[C@H](C)C4=CC(=O)CC[C@]4(C)[C@H]3CC[C@@]21C	-2.0	5.6	53.9*	-6.6	17.7	25.8	-85.7
SMILES	HSP90 inh	LGR2 antag	CF NFkB block	Peg3 prom inh	KKLEB tox	Mdm2-MdmX inh	CF NFkB inh conf
CC(=O)N1CCc2c(sc(NC(=O)c3ccc([N+](=O)[O-])o3)c2C(N)=O)C1	x	0.3	95.6*	97.2*	-30.2	x	31.1
COc1cc2c(=O)n(Cc3ccco3)c(=O)n(CC(=O)c3ccc(Br)cc3)c2cc1OC	-1.3	x	12.9	16.5	-4.9	46.6	x
CC1(C)CC(=O)C2=C(C1)N(CCN1CCOCC1)C1=C(C(=O)CC(C)(C)C1)C2c1ccc(Cl)cc1	2.3	0.8	56.6*	-3.7	-0.5	5.5	3.4
CO[C@@H]1CN(C)C(=O)c2ccc(NC(=O)c3cccc(F)c3)cc2OC[C@H](C)N(C(C)=O)C[C@@H]1C	x	2.7	x	x	x	x	x
Cc1nc(N2CCC(C(N)=O)CC2)c2c(-c3cccs3)csc2n1	0.1	23.8	66.7*	18.1	-15.9	20.8	68.2*
COc1ccc(S(=O)(=O)N(C(C)=O)c2ccc(OC(C)=O)c3ccccc23)cc1[N+](=O)[O-]	-2.9	6.3	79.4*	16.9	-17.1	21.7	102.2*
Cc1ccc(Cc2c(-c3ccco3)nc3c(C)cc(Br)cn23)cc1	x	5.5	51.3*	-59.8	-15.7	x	-14.0
Cc1noc(C)c1S(=O)(=O)Nc1ccc2c(c1)C(=O)N([C@H](C)CO)C[C@H](C)[C@@H](CN(C)S(=O)(=O)c1ccc(Cl)cc1)O2	x	9.1	x	x	x	x	x
CC(C)(C)C1CCc2sc(-c3nnc(CCl)o3)cc2C1 (stereo unspecified)	-1.9	x	-3.0	-5.9	-7.5	22.2	x
c1cnc2ccc(-n3ccnc3)cc2c1	x	-5.9	55.2*	2.3	-27.0	x	48.7*
CC1CCc2sc3ncnc(N4CCOCC4)c3c2C1 (stereo unspecified)	2.0	x	50.8*	20.2	-19.7	41.2	57.4*
CC(=O)N[C@@H]1CC[C@H](CCNC(=O)Nc2ccc(C(F)(F)F)cc2)O[C@@H]1CO	x	-4.3	x	x	x	x	x
C[C@@H]1CN([C@H](C)CO)C(=O)c2cccc(NC(=O)Nc3ccc4c(c3)OCO4)c2O[C@H]1CN(C)S(C)(=O)=O	x	-16.4	x	x	x	x	x
Fc1cccc(Nc2c3c(nc4ccccc24)CCC3)c1	2.3	-11.1	-34.4	15.2	-8.6	30.0	x
COc1cc(-c2cc(C(=O)Nc3cc(S(=O)(=O)N4CCOCC4)ccc3O)c3ccccc3n2)cc(OC)c1OC	x	-1.9	-27.0	27.5	7.5	23.7	x
Cc1ccc(C(=O)Nc2cccc(C(F)(F)F)c2)cc1NC(=O)c1ccno1	x	9.4	59.5*	26.8	-3.8	48.6	71.1*
O=C1C=CC(=O)N1Cc1ccncc1	x	12.3	-22.8	11.6	6.9	x	x
CCOC(=O)C1=C(C)Nc2ccccc2N=C1N	0.2	11.9	-6.2	12.8	12.4	-16.6	x
CCC(CO)Oc1cc(NCc2ccc(C)c(C)c2)c2ncn(C(C)C)c2c1 (stereo unspecified)	x	-4.2	51.5*	29.0	-11.2	25.9	11.5
CCCCCn1c(N)c(C#N)c2nc3ccccc3nc21	1.0	1.3	-3.7	15.3	-10.1	17.1	x
O=C1c2ccccc2C(=O)N1CCCn1c2ccc(Cl)cc2c2nc3ccccc3nc21	x	5.8	8.8	11.5	-6.4	x	x
